Laboratory results reported in PubChem BioAssay.
The source made the active and inactive calls.

Columns and labels:
[1] = small molecules captured by biotinylated probe aFSTL3 – biochemical, small-molecule microarray, fluorescence 635/667, stem cell growth factor project, primary screen (AID 1064); conditions: higher = more signal;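 also: measures binding of the biotinylated anti-FSTL3 antibody to printed compounds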
[2] = binders from COS7 lysate, DM2A8 probe, primary screen, torsin A project, cell lysate, small-molecule microarray, fluorescence 635/667 (AID 1065); conditions: higher = more signal, COS7 lysate expressing mutant human TOR1A
[3] = small molecules captured by biotinylated probe aFGF2 – biochemical, small-molecule microarray, fluorescence 635/667, stem cell growth factor project, primary screen (AID 1067); conditions: higher = more signal;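 also: measures binding of biotinylated aFGF2 protein to printed compounds on slides; z-score merges feature fluorescence and signal-to-noise across triplicate slides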
[4] = small molecules captured by biotinylated probe aFGF10 – biochemical, small-molecule microarray, fluorescence 635/667, stem cell growth factor project, primary screen (AID 1071); conditions: higher = more signal;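 also: score merges 667 nm spot intensity and signal to noise from triplicate slides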
[5] = biological target: Neurogenic locus notch homolog protein 2 (Homo sapiens) (UniProt Q04721); test: small molecules binding Notch2 protein – biochemical, small-molecule microarray, 635 nm fluorescence, stem cell growth factors, primary screen (AID 1073); conditions: higher = more signal
[6] = biological target: Pro-neuregulin-1, membrane-bound isoform (Homo sapiens) (UniProt Q02297); test: small molecules binding neuregulin-1 protein – biochemical, small-molecule microarray, fluorescence 635/667, psychiatric disease protein project, primary screen (AID 1075); conditions: NRG1 binding, 635 nm fluorescence, higher = more signal;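 also: score combines 667 nm spot fluorescence with signal to noise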
[7] = system: Neuregulin-1 EGF-like domain; test: small molecules binding NRG1 EGF domain – biochemical, small-molecule microarray, 635 nm fluorescence, primary screen (AID 1081); conditions: higher = more signal;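 also: binding of the protein to compounds printed on small-molecule microarray slides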
[8] = FRG1 expression reporter modulators in myotubes – cell-based, C2C12 myotubes, firefly/Renilla luciferase, luminescence, FRG1 inhibition for FSHD, primary screen (AID 1084); conditions: FRG1 promoter luciferase, higher = more signal, called active from +8 up or from −8 down
[9] = small molecules captured by biotinylated probe aFST – biochemical, small-molecule microarray, fluorescence 635/667, stem cell growth factor project, primary screen (AID 1086); conditions: higher = more signal;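 also: score merges 667 nm fluorescence with signal-to-noise of each printed compound spot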
[10] = binders of probe aHhip on microarray, primary screen, stem cell growth factor project, biochemical, small-molecule microarray, fluorescence 635/667 (AID 1087); conditions: higher = more signal;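 also: score merges spot fluorescence at 667nm with spot signal to noise ratio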
[11] = system: PRMT1 (protein arginine N-methyltransferase 1); test: small molecules binding arginine methyltransferase PRMT1 – biochemical, small-molecule microarray, 635 nm fluorescence, primary screen (AID 1088); conditions: higher = more signal;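 also: binding of Prmt1 protein to compounds spotted on small-molecule microarray slides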
[12] = growth effects on S. cerevisiae YJM789 – YJM789 clinical isolate, OD600, 24 h, basal, primary screen (AID 1089); conditions: higher = more signal, called active from +8 up or from −8 down;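 also: growth of clinical yeast isolate S. cerevisiae YJM 789 seeded 1000 cells per well; test concentration not given here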
[13] = S. pombe growth modifiers, basal conditions – strain 972, OD600, 24 h, no modulator, primary screen (AID 1090);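 also: basal condition with compound alone and no growth modifier present; test concentration not given here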; conditions: S. pombe 972 growth, higher = more signal, called active from +8 up or from −8 down
[14] = budding yeast growth modifiers under rapamycin – strain BY4716, OD600, 96 h, primary screen (AID 1091); also: test concentration not given here; conditions: S. cerevisiae BY4716 + rapamycin, higher = more signal, called active from +8 up or from −8 down
[15] = biological target: Torsin-1A-interacting protein 2 (Homo sapiens) (UniProt Q8NFQ8); test: small molecules binding lysate-expressed LULL1 – cell lysate, human LULL1 lysate, 635/667 nm fluorescence, primary screen (AID 1092); conditions: small-molecule microarray, hLULL1 lysate binding, 635 nm fluorescence; higher = more signal;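 also: probe is lysate of COS7 cells overexpressing human LULL1; score merges per-feature 667 nm fluorescence with signal-to-noise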
[16] = optical density change of DRC41 E. coli – strain DRC41, OD650, 24 h, E. coli filamentation project, primary screen (AID 1093);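 also: MC1000 strain lacking acrAB efflux and sulA so SOS filamentation is blocked; test concentration not given here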; conditions: E. coli DRC41 growth, higher = more signal, called active from +8 up or from −8 down
[17] = probe aLefty2 binding to arrayed compounds – biochemical, biotinylated probe, 635/667 nm fluorescence, primary screen (AID 1094); conditions: small-molecule microarray, higher = more signal;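 also: score merges spot fluorescence near 667 nm with spot signal-to-noise ratio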
[18] = system: Noggin (protein binding on small-molecule microarray); test: small molecules binding Noggin protein – biochemical, 635/667 nm fluorescence, primary screen (AID 1095); conditions: 635 nm fluorescence, higher = more signal;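 also: score merges 667 nm feature fluorescence with signal to noise over triplicate slides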
[19] = biological target: Neurogenic locus notch homolog protein 3 (Homo sapiens) (UniProt Q9UM47); test: small molecules binding NOTCH3 protein – biochemical, 635/667 nm fluorescence, primary screen (AID 1096); conditions: small-molecule microarray, 635 nm fluorescence, higher = more signal
[20] = probe aEGFR binding to arrayed compounds – biochemical, biotinylated probe, 635/667 nm fluorescence, primary screen (AID 1097); conditions: small-molecule microarray, higher = more signal;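 also: probe is a biotinylated anti-EGFR antibody binding compounds printed on slides; score combines fluorescence near 667 nm and signal to noise of each spot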

Sequence of Neurogenic locus notch homolog protein 2 (Homo sapiens) (Q04721 whole entry, looked up, canonical isoform): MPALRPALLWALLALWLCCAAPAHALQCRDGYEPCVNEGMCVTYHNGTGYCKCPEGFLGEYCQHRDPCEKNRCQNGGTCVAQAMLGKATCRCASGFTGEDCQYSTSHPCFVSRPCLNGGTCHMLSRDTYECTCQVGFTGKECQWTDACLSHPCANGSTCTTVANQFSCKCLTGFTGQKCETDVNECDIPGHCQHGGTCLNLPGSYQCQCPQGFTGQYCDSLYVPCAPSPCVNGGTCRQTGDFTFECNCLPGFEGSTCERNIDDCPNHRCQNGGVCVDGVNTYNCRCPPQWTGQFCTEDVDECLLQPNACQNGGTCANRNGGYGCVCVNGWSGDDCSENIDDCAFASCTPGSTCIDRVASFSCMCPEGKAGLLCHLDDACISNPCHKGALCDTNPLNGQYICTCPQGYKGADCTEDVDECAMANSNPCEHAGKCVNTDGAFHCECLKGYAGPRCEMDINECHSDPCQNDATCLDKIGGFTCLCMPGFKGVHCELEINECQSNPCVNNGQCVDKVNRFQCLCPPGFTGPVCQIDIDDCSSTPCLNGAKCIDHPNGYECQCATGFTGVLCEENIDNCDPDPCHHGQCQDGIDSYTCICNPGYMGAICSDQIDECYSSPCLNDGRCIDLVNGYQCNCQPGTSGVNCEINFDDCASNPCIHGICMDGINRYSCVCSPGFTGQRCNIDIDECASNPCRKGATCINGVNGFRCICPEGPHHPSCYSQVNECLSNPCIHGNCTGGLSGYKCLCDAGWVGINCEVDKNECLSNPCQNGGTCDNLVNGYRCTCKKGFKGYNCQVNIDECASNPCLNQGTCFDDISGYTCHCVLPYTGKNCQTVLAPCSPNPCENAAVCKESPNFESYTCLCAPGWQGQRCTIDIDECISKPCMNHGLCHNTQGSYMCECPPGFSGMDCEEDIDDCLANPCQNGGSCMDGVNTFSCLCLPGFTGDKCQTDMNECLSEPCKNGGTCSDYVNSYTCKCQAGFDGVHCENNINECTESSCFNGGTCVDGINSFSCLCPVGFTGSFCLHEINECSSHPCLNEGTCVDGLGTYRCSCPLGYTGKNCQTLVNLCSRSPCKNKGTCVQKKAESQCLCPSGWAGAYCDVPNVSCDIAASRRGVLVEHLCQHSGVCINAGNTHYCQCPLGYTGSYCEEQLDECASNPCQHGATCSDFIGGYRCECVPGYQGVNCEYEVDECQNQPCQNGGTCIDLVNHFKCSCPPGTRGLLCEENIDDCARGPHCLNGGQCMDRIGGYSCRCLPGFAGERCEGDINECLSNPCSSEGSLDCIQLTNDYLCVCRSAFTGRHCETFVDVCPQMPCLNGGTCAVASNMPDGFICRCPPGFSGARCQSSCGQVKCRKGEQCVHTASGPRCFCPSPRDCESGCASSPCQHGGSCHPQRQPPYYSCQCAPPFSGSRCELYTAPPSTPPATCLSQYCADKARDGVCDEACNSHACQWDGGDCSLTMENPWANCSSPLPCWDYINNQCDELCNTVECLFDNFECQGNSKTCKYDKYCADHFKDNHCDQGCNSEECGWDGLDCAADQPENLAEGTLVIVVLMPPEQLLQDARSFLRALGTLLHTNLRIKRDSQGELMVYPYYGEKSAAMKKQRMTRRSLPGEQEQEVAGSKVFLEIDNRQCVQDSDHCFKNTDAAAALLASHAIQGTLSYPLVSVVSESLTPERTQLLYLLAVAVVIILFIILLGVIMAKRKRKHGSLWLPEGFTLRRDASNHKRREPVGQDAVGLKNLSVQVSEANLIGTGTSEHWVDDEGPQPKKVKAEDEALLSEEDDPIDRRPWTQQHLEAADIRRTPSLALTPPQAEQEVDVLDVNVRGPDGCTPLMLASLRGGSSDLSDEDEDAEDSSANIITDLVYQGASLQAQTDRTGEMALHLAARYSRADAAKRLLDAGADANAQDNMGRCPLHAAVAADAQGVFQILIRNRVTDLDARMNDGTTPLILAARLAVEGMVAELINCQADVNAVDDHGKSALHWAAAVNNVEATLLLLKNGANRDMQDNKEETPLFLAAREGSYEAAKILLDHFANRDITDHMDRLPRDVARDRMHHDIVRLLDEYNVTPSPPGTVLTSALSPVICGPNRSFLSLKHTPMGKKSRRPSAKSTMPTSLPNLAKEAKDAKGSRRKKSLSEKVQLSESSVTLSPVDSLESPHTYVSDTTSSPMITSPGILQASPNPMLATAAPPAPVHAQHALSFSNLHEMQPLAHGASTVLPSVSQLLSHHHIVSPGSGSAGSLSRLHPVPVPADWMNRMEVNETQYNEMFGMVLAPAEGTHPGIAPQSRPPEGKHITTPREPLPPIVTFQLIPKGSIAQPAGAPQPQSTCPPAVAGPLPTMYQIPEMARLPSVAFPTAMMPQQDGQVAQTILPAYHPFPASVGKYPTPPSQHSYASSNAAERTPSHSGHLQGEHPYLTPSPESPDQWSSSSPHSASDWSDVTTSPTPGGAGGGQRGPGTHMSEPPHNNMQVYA
Sequence of Neurogenic locus notch homolog protein 3 (Homo sapiens) (Q9UM47 whole entry, looked up): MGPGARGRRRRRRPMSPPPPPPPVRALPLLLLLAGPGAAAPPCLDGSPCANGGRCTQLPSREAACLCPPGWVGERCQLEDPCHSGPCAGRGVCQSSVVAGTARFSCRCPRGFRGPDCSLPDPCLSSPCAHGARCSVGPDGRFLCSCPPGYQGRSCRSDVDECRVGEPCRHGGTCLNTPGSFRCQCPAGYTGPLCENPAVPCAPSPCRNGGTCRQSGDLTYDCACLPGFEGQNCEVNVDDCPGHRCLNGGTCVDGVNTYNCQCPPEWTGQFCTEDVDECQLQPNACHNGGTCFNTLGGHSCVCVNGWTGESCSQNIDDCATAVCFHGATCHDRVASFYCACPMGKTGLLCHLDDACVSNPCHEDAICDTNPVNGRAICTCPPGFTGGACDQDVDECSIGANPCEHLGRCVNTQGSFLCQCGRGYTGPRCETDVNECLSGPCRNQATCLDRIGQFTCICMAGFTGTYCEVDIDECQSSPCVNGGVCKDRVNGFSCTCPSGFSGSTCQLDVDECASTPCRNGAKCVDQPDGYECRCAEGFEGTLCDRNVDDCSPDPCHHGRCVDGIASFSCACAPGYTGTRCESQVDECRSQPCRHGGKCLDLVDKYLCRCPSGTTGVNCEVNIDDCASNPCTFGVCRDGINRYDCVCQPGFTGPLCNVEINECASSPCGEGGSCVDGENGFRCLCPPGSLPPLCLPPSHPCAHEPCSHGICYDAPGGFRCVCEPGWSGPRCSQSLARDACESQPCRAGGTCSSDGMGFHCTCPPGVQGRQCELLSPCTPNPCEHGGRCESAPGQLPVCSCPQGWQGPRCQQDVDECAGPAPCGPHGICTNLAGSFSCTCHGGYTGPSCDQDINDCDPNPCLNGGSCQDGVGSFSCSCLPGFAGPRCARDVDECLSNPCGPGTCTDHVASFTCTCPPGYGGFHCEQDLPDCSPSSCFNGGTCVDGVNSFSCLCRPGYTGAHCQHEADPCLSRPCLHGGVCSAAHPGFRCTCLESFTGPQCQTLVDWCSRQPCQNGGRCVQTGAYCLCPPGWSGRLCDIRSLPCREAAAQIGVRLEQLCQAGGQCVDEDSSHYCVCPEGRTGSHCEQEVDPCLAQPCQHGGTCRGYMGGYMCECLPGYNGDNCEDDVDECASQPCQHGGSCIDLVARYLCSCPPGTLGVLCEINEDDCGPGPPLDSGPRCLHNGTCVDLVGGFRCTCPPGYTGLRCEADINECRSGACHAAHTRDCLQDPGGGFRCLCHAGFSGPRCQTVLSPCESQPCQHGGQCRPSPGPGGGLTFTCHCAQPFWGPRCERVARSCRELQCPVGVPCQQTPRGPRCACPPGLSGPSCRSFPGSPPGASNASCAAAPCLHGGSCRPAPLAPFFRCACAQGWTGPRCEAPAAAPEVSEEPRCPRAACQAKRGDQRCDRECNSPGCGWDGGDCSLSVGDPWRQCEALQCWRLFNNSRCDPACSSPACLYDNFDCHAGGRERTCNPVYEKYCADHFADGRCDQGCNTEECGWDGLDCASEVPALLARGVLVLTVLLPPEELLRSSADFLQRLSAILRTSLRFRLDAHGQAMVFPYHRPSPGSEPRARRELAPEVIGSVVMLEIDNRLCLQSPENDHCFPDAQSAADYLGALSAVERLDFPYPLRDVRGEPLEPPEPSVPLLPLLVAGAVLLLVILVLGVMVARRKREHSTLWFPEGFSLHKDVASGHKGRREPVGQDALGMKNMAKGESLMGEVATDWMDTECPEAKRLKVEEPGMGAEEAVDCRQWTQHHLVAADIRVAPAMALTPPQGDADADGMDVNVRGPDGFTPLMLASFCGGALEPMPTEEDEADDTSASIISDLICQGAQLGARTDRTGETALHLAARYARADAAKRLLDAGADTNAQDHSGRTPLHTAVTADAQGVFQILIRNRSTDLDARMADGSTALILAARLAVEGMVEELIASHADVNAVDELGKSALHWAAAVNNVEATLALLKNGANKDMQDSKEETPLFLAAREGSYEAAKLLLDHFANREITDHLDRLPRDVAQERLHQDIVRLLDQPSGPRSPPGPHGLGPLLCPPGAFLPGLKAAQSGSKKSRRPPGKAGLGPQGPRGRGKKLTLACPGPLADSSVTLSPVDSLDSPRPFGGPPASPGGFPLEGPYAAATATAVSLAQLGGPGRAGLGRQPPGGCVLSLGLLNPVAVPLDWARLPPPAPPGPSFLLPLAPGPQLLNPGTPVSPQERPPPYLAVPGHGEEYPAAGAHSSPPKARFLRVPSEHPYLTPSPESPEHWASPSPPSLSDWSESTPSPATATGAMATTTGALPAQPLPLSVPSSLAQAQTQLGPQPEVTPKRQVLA

| SMILES | composite z-score [1] | composite z-score [2] | composite z-score [3] | composite z-score [4] | composite z-score [5] | composite z-score [6] | composite z-score [7] | z-score [8] | composite z-score [9] | composite z-score [10] | composite z-score [11] | z-score [12] | z-score [13] | z-score [14] | composite z-score [15] | z-score [16] | composite z-score [17] | composite z-score [18] | composite z-score [19] | composite z-score [20] |
| --- | --- | --- | --- | --- | --- | --- | --- | --- | --- | --- | --- | --- | --- | --- | --- | --- | --- | --- | --- | --- |
| Cc1ccc(S(=O)(=O)N2CC(C(=O)O)=CCC2c2ccccc2)cc1 (stereo not given) | 0.578 | -0.0007 | -0.0128 | 0.118 | -0.0631 | -0.0288 | -0.11 | -1.03 (inactive) | -0.513 | -0.204 | 0.461 | -0.224 (inactive) | 1.29 (inactive) | -0.0893 (inactive) | 2.89 | -1.11 (inactive) | 0.431 | -1.22 | -0.231 | 0.254 |
| COC(=O)[C@@]1(Cc2ccccc2)[C@H]2c3cc(C(=O)N(C)C)n(Cc4ccccc4)c3C[C@H]2CN1C(=O)c1ccccc1 | 0.0252 | -0.705 | 0.274 | 0.747 | 1.67 | 0.614 | 1.26 | 0.273 (inactive) | 0.856 | 0.896 | -0.361 | 0.84 (inactive) | 1.74 (inactive) | 1.51 (inactive) | 2.59 | -0.813 (inactive) | 0.434 | 0.018 | 0.85 | 0.291 |
| C[N+](C)(C)CCCC[C@@H]1NC(=O)[C@H]2C[C@@H](C(=O)O)[C@@H](c3cccc(OCCO)c3)N2C1=O | 2.11 | 1.85 | 0.676 | 0.788 | 1.01 | 2.81 | 1.44 | -0.698 (inactive) | 1.65 | 1.88 | 1.54 | -1.28 (inactive) | -0.362 (inactive) | -0.498 (inactive) | 3.79 | 0.0136 (inactive) | 1.5 | 1.83 | 1.1 | 1.06 |
| CCCCC(=O)N(Cc1ccccc1F)[C@@H]1CC(C(=O)NCCO)=C[C@H](Oc2c(I)cc(CO)cc2OC)[C@H]1O | -0.451 | 0.686 | -0.0462 | 0.228 | 1.17 | 1.47 | 1.42 | -0.84 (inactive) | 0.442 | 0.27 | 1.54 | 0.41 (inactive) | -1.91 (inactive) | -1.02 (inactive) | 1.83 | 0.772 (inactive) | -0.0718 | 2.04 | 1.04 | 0.0209 |
| O=C1OCCC=C[C@H]2OC34C=CCN(CCN5CCOCC5)C(=O)[C@H]3N(CCO)C(=O)[C@@H]4C12 (stereo not given in full) | -0.217 | 1.12 | -0.179 | 0.127 | -0.621 | -0.714 | 0.916 | -0.0663 (inactive) | -0.569 | -0.489 | 0.134 | -0.698 (inactive) | -0.518 (inactive) | -0.482 (inactive) | -0.114 | 0.0484 (inactive) | -0.145 | 0.922 | 0.439 | -0.23 |
| Cc1ccc([C@H]2C(C(=O)O)=C[C@@H](C(C)C)N2S(=O)(=O)c2ccc(C)cc2)cc1 | -0.0974 | -0.304 | -0.0667 | 0.163 | 1.14 | 1.19 | 1.31 | -1.57 (inactive) | 0.384 | -0.287 | 0.425 | -0.763 (inactive) | 0.0459 (inactive) | -0.128 (inactive) | 3.51 | -0.678 (inactive) | -0.0598 | -0.0681 | 0.412 | -0.0457 |
| C=C(C(=O)CC[C@@H](OC(C)=O)c1ccc(OCCO)cc1)C(C)C | 0.0823 | 0.366 | -0.0676 | 0.853 | 0.146 | 0.845 | 1.19 | 2.4 (inactive) | -0.193 | -0.287 | 0.387 | -1.33 (inactive) | -1.38 (inactive) | -0.423 (inactive) | 1.45 | 0.278 (inactive) | -0.114 | -0.053 | -0.054 | 0.0073 |
| C#C[C@H](O[Si](C#CCCCCCC)(C(C)C)C(C)C)c1ccccc1 | -0.441 | -0.0593 | -0.0994 | 0.323 | -0.55 | -0.204 | 0.0885 | 0.0077 (inactive) | -0.748 | -0.217 | 0.631 | 0.0821 (inactive) | 0.384 (inactive) | -0.653 (inactive) | 0.432 | 0.411 (inactive) | -0.114 | 0.186 | 0.13 | -0.171 |
| CCCNC(=O)[C@@]1(C)c2ccccc2C(=O)N(Cc2cc(C(F)(F)F)cc(C(F)(F)F)c2)[C@H]1c1ccc(CO)cc1 | 0.177 | -0.0656 | -0.0653 | 0.108 | -0.626 | 1.68 | 1.37 | 0.0565 (inactive) | -0.0368 | -0.0645 | 1.43 | 0.0841 (inactive) | -0.25 (inactive) | -0.49 (inactive) | 2.59 | -0.667 (inactive) | -0.119 | -0.675 | -0.131 | -0.137 |
| C[N+](C)(C)CCCCNC(=O)[C@H]1C[C@H]2C(=O)N3CCC[C@H]3C(=O)N2[C@H]1c1ccc(O)cc1 | -0.32 | 0.799 | -0.12 | 1.15 | 0.534 | -0.0852 | 1.34 | 1.42 (inactive) | 0.446 | 0.176 | 1.54 | 0.0531 (inactive) | 0.0211 (inactive) | -1.41 (inactive) | 2.14 | -0.0773 (inactive) | -0.101 | 1.85 | 1.04 | 0.124 |
